Measured values: PubChem BioAssay (NCATS)
Inconclusive results are not listed. Entries that show only a call come without a potency. A number with no mark means an inactive call. Active and inactive are the calls of the source. Unless noted, calls come from the whole dose curve; as a rule, active = well fitted curve in the direction sought with a large enough effect; inconclusive = small, poorly fitted or top-dose-only effect, or another doubt; inactive = no such curve, though single readings can be large; an effect the other way counts as inactive or inconclusive.

What was measured:
[1] = target: Voltage-gated inwardly rectifying potassium channel KCNH2 (Homo sapiens) (UniProt Q12809); experiment: qHTS Assay for Small Molecule Inhibitors of the Human hERG Channel Activity (AID 588834);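 note: top concentration of the series differs between compounds; lower thallium flux fluorescence means stronger hERG block; nearly all actives have a fitted effect of over 50% in size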
In short: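 Measured: FluxOR fluorescence after thallium stimulation in U2OS cells transduced with hERG by baculovirus. Compounds pre-incubated around 10 min; medium Opti-MEM with 2% FCS. AC50 from Hill equation.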

[2] = S16 Schwann cell viability assay (CellTiter-Glo assay) (AID 624031);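 note: native untransfected S16 rat Schwann cells; cellular ATP luminescence as a viability measure; nearly all actives have a fitted effect of over 70% in size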
In short: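 Following overnight culture in 10% FBS DMEM, parental S16 rat Schwann cells are dosed for 24 h at 37 °C. Viability is read as CellTiter-Glo luminescence and expressed as % activity relative to DMSO (0%) and no-cell wells.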

[3] = S16 Schwann cell PMP22 intronic element firefly luciferase assay (AID 624032); note: nearly all actives have a fitted effect of over 30% in size; note: potency is the fitted concentration of half-maximal effect
In short: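 Rat S16 Schwann cells stably carrying firefly luciferase driven by a PMP22 intronic element, in 10% FBS, treated 24 h at 37 C. ONE-Glo luminescence normalized to PTC124 control and DMSO (0%); curves classed by r2, magnitude and activity.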

[4] = target: Luciferin 4-monooxygenase (Photinus pyralis) (UniProt P08659); experiment: Biochemical firefly luciferase enzyme assay for NPC (AID 624030); note: nearly all actives have a fitted effect of over 70% in size; note: potency is the fitted concentration of half-maximal effect
In short: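 Purified P. pyralis luciferase at 10 nM in 50 mM Tris Acetate (final), luminescence read within 5 minutes of enzyme addition to compounds. Activity normalised to PTC124 versus DMSO; concentration-response curves classed by r2, magnitude and activity.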

[5] = S16 Schwann cell PMP22 intronic element beta-lactamase assay (AID 624044; calls by dose curve; note: nearly all actives have a fitted effect of over 15% in size); conditions: S16 rat Schwann cells, PMP22 element beta-lactamase FRET, 24 h; ratio activity, negative = inhibition: at 38.3 µM (top of the series) unless noted
In short: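 Rat S16 Schwann cells with beta-Lac driven by a PMP22 intronic element, compound-treated 24 h at 37 °C. LiveBLAzer FRET B/G read: 460 nm normalized to potassium clavulanate vs DMSO; 535 nm FRET as viability; concentration-effect curves classified.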

Luciferin 4-monooxygenase (Photinus pyralis), sequence (P08659 whole entry, looked up): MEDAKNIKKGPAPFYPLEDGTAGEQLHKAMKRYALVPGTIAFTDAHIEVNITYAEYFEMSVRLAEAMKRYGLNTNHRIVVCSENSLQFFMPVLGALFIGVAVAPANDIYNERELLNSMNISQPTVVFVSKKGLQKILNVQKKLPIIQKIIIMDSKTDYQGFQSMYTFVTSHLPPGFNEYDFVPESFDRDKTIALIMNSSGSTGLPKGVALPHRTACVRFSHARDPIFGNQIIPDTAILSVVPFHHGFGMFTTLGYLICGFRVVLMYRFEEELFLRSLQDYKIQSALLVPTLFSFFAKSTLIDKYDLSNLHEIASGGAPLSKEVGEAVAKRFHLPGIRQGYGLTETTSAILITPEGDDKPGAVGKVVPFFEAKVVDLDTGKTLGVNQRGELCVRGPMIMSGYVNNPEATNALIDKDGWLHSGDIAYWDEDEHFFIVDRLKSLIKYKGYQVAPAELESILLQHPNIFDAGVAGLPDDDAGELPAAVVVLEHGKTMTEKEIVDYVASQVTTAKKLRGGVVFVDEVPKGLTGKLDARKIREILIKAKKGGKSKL
Voltage-gated inwardly rectifying potassium channel KCNH2 (Homo sapiens), sequence (Q12809 whole entry, looked up): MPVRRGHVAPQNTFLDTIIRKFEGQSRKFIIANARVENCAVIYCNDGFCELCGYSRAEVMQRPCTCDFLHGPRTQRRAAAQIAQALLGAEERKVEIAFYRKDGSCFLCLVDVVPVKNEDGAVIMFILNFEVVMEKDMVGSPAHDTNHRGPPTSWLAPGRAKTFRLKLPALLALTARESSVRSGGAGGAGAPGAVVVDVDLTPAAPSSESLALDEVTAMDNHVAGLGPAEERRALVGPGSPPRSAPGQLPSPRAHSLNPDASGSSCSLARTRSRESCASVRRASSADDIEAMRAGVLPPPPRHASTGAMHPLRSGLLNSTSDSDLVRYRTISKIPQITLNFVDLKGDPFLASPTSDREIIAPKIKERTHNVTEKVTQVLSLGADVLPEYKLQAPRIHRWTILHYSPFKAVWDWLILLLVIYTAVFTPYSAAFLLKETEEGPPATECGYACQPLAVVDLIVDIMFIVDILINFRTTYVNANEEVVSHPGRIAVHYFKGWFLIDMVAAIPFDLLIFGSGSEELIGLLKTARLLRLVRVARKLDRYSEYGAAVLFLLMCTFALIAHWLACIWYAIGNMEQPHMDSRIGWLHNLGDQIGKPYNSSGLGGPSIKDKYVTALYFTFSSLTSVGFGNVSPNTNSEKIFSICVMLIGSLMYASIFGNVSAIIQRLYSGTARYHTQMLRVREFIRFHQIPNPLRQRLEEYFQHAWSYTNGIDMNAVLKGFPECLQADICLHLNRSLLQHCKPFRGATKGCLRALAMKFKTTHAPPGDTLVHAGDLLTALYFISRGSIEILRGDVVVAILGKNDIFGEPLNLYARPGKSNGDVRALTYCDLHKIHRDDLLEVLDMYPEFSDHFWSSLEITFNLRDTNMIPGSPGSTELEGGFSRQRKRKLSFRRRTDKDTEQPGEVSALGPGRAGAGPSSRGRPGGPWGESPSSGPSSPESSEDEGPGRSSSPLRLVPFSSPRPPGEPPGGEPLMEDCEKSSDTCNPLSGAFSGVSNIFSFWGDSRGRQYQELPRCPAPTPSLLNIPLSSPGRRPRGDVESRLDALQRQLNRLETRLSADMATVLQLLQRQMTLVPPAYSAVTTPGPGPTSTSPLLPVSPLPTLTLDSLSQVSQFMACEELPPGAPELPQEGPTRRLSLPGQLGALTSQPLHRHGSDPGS

## O=C1CCC(=O)N1CO
[1]
  Potency: inactive
[2]
  Potency: inactive
[3]
  Potency: inactive

## C[C@]12CC[C@@H]3c4ccc(OC(=O)c5ccccc5)cc4CC[C@H]3[C@@H]1CC[C@@H]2O
[4]
  Potency: inactive
[2]
  Potency: inactive
[3]
  Potency: 3.61 µM (active)

## Cc1c(Cl)cccc1Nc1ncccc1C(=O)O
[1]
  Potency: inactive
[2]
  Potency: inactive
[3]
  Potency: inactive
[5]
  ratio activity, negative = inhibition: -7.17%

## CC1CCCCN1CCCOC(=O)c1ccccc1 (stereo unspecified)
[4]
  Potency: inactive
[2]
  Potency: inactive
[3]
  Potency: inactive

## CCC(C)[C@@H](N)C(=O)O (stereo partly specified)
[4]
  Potency: inactive
[2]
  Potency: inactive
[3]
  Potency: inactive
[5]
  ratio activity, negative = inhibition: 8.55%

## O=C(O)Cc1cc(I)c(Oc2ccc(O)c(I)c2)c(I)c1
[4]
  Potency: inactive
[2]
  Potency: inactive
[3]
  Potency: inactive
[5]
  ratio activity, negative = inhibition: 4.37% [at 17.1 µM]

## CCOC(=O)c1cc(-c2ccccc2)nc2ccc(C)cc12
[4]
  Potency: inactive
[2]
  Potency: inactive
[5]
  ratio activity, negative = inhibition: 4.28%

## CC(C)(CO)[C@@H](O)C(=O)NCCC(=O)NCCSSCCNC(=O)CCNC(=O)[C@H](O)C(C)(C)CO
[4]
  Potency: inactive
[2]
  Potency: inactive
[3]
  Potency: inactive
[5]
  ratio activity, negative = inhibition: 2.37%

## CCCCCc1ccc(C)cc1O
[4]
  Potency: inactive
[3]
  Potency: inactive

## C=CCCCCCCCCC(=O)OC
[4]
  Potency: inactive
[2]
  Potency: inactive
[3]
  Potency: inactive
[5]
  ratio activity, negative = inhibition: -14.3%

## CC(C)=CCC/C(C)=C/C=C/C(C)=C/C=C/C(C)=C/C=C/C=C(C)/C=C/C=C(C)/C=C/C=C(\C)CCC=C(C)C
[4]
  Potency: inactive
[2]
  Potency: inactive
[3]
  Potency: inactive

## CC(C)Cc1ccc([C@@H](C)C(=O)NS(C)(=O)=O)cc1
[4]
  Potency: inactive
[2]
  Potency: inactive
[3]
  Potency: inactive

## CN1CCc2c(c3ccccc3n2Cc2ccccc2)C1
[4]
  Potency: inactive
[2]
  Potency: inactive
[3]
  Potency: inactive

## CN[C@@H]1[C@H](O[C@H]2[C@H](O[C@H]3[C@H](O)[C@@H](O)[C@H](N=C(N)N)[C@@H](O)[C@@H]3N=C(N)N)O[C@@H](C)[C@]2(O)C=O)O[C@@H](CO)[C@H](O)[C@H]1O
[4]
  Potency: inactive
[2]
  Potency: inactive
[3]
  Potency: inactive
[5]
  ratio activity, negative = inhibition: 0%

## Cc1cc(=O)c(C(=O)N[C@@H](C(=O)N[C@@H]2C(=O)N3C(C(=O)O)=C(CSc4nnnn4C)CS[C@H]23)c2ccc(O)cc2)c[nH]1
[4]
  Potency: inactive
[2]
  Potency: inactive
[3]
  Potency: inactive
[5]
  ratio activity, negative = inhibition: 0.254%

## Cc1ccc(C(C)(C)c2ccc(C)cc2)cc1
[4]
  Potency: inactive
[2]
  Potency: inactive
[3]
  Potency: inactive

## CCCCCCCCCCCCCCCCCC(=O)OCC(C)O (stereo unspecified)
[5]
  ratio activity, negative = inhibition: -0.254%

## FC(F)(F)COCC(F)(F)F
[4]
  Potency: inactive
[2]
  Potency: inactive
[3]
  Potency: inactive

## CN1CCCC(CN2c3ccccc3Sc3ccccc32)C1 (stereo unspecified)
[4]
  Potency: inactive
[3]
  Potency: inactive

## COc1ccc(C(=O)c2ccc(C)cc2)c(O)c1
[4]
  Potency: 14.4 µM (active)
[2]
  Potency: inactive
[3]
  Potency: inactive
[5]
  ratio activity, negative = inhibition: 6.33%

## S=C1SCN(Cc2ccccc2)CN1Cc1ccccc1
[4]
  Potency: inactive
[3]
  Potency: 14.4 µM (active)
[5]
  ratio activity, negative = inhibition: -11.2%

## CN1C(C(=O)Nc2ccccn2)C(=O)c2sc(Cl)cc2S1(=O)=O (stereo unspecified)
[2]
  Potency: inactive
[5]
  ratio activity, negative = inhibition: 6.16%

## O=C1c2ccccc2C(=O)c2c1ccc(O)c2O
[3]
  Potency: inactive
[5]
  ratio activity, negative = inhibition: 0.767%

## C[C@]12CCC(=O)C[C@@H]1CC[C@@H]1[C@@H]2CC[C@]2(C)C=CC[C@@H]12
[4]
  Potency: inactive
[2]
  Potency: inactive
[3]
  Potency: inactive
[5]
  ratio activity, negative = inhibition: 4.94%

## C=CCN1CCCC1CNC(=O)c1cc(S(N)(=O)=O)cc(OC)c1OC (stereo unspecified)
[4]
  Potency: inactive
[2]
  Potency: inactive
[3]
  Potency: inactive
[5]
  ratio activity, negative = inhibition: 1.62%

## N[C@@H](Cc1cc(I)c(Oc2ccc(O)c(I)c2)c(I)c1)C(=O)O
[4]
  Potency: inactive
[2]
  Potency: inactive
[5]
  ratio activity, negative = inhibition: -3.84%

## Cc1ccccn1
[4]
  Potency: inactive
[2]
  Potency: inactive
[5]
  ratio activity, negative = inhibition: -0.827%

## O=[N+]([O-])c1c(Cl)cccc1-c1c[nH]cc1Cl
[4]
  Potency: inactive
[2]
  Potency: inactive
[3]
  Potency: inactive
[5]
  ratio activity, negative = inhibition: -0.605%

## O=C1c2ccccc2CN2C(=O)c3ccccc3CN12
[4]
  Potency: inactive
[2]
  Potency: inactive
[3]
  Potency: inactive
[5]
  ratio activity, negative = inhibition: 0.507%

## CCOC(=O)C1=C(COCCN)NC(C)=C(C(=O)OC)C1c1ccccc1Cl (stereo unspecified)
[4]
  Potency: inactive
[5]
  ratio activity, negative = inhibition: -3.48%

## O=C1c2ccccc2C(=O)C1c1ccc(F)cc1
[4]
  Potency: inactive
[2]
  Potency: inactive
[3]
  Potency: inactive
[5]
  ratio activity, negative = inhibition: 2.55%

## O=C(OC1C[C@@H]2CC3C[C@H](C1)N2CC3=O)c1c[nH]c2ccccc12 (stereo partly specified)
[4]
  Potency: inactive
[2]
  Potency: inactive
[3]
  Potency: inactive
[5]
  ratio activity, negative = inhibition: -0.0634%

## [O]=[Bi][O][Bi]=[O]
[4]
  Potency: inactive
[2]
  Potency: inactive
[3]
  Potency: inactive
[5]
  ratio activity, negative = inhibition: 3.6%

## Cc1c(C)c2c(c(C)c1OC(=O)CCC(=O)O)CC[C@@](C)(CCC[C@H](C)CCC[C@H](C)CCCC(C)C)O2
[4]
  Potency: inactive
[2]
  Potency: inactive
[3]
  Potency: inactive
[5]
  ratio activity, negative = inhibition: -15.1%
